# Measurements: PubChem BioAssay (NCATS)
# Inconclusive results are not listed. A number with no mark means an inactive call. Calls follow the shape of the dose curve; as a rule, active = well fitted curve in either direction with a large enough effect (not every such curve was filed as active); inconclusive = small, poorly fitted or top-dose-only effect, or another doubt; inactive = flat fitted curve, though single readings scatter.
# Assay: AP1 Signaling Pathway (AID 357);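 also: ME-180 reporter cells stimulated with EGF at its EC50 level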
# Settings: ME-180 (cervical carcinoma) AP-1-bla reporter, EGF-induced, beta-lactamase ratio, 5 h; at 17.2 µM (top of the series) unless noted
# Procedure, shortened: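 A ratiometric CCF4 readout (405 nm excitation; 460 and 530 nm emission) quantified AP-1-driven beta-lactamase in ME-180 cells after 5 h with compound and EC50 EGF; AC50 values were derived for activators and inhibitors.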
# % is scaled to controls: 0 for no effect and ±100 for the full control effect.
row,SMILES,"activity change, negative = inhibition"
1,NC(=S)c1ccc[n+]([C@@H]2O[C@@H](COP(=O)([O-])OP(=O)(O)OC[C@@H]3O[C@@H](n4cnc5c(N)ncnc54)[C@@H](OP(=O)(O)O)[C@H]3O)[C@@H](O)[C@H]2O)c1,5.32% [at 38 µM]
2,CC1(C)Cc2c(sc3nc4n(c(=N)c23)CCCCC4)CO1,19.2%
3,COCCCNc1nc(-c2ccncc2)nc2ccccc12,-12.4%
4,COc1ccc(-c2oc3ncn4nc(COc5ccccc5)nc4c3c2-c2ccc(OC)cc2)cc1,-11.5%
5,CCOC(=O)C1=C(C)NC(C)=C(C(=O)OC)[C@H]1c1cccc(Cl)c1Cl,-9.86% [at 38 µM]
6,COc1ccc(N2CCN(C3CC(=O)NC3=O)CC2)cc1 (stereo not given),-0.252%
7,N#CC1=C(N)N(c2ccccc2)C(c2ccccc2)C1(C#N)C#N (stereo not given),-27.2%
8,Cn1c(OCc2cccnc2)nc2c1c(=O)n(Cc1ccc(Br)cc1)c(=O)n2C,-26.8%
9,COc1cccc(NC(=O)C2CC(=O)n3cnnc3S2)c1 (stereo not given),-17.5%
10,CNC(=O)Nc1cccc(NC(=O)NC)n1,13%
11,Cc1nc(-c2cn[nH]c2)c2cc(C)oc2n1,-1.95%
12,CCCCCCCCN[C@@H](C)[C@H](O)c1ccc(SC(C)C)cc1,0.133%
13,Cc1ccc(S(=O)(=O)/C(C#N)=C/c2c(N3CCN(C)CC3)nc3c(C)cccn3c2=O)cc1,9.07%
14,CC1(C)Cc2nc3sc4c(N(CCO)CCO)ncnc4c3cc2CO1,1.68%
15,CCc1cc(=O)oc2c(CN3CCN(C)CC3)c(O)c(Cl)cc12,12.5%
16,CC(C)c1nc2n[nH]c(N)c2c2c1CCC2,3.28%
17,NC(=O)/C(=C\c1ccncc1)c1cccc2ccccc12,-11.2% [at 7.69 µM]
18,CC(NC(=O)NCCCn1ccnc1)(C(F)(F)F)C(F)(F)F,18.8%
19,CC1(C)C2CCC1(C)C(NC(=O)CCN1CCCCC1)C2 (stereo not given),6.22%
20,C[C@H](CCC(=O)O)[C@H]1CC[C@@H]2[C@H]3CC[C@H]4C[C@@H](O)CC[C@@]4(C)[C@H]3CC[C@]21C,13.9%

row,SMILES,"activity change, negative = inhibition"
1,CCCc1nc(N2CCOCC2)c(C#N)c2c1CCCC2,-22%
2,O=c1cc(-c2ccco2)nc(-c2cccs2)o1,6.68%
3,Cc1cccc(OCC(=O)N2CCC(N3CCCCCC3)CC2)c1,4.73%
4,Cc1cc(Cn2ccnc2)c(C)cc1Cn1ccnc1,0.168%
5,COc1cccc(-c2nc(NCCN3CCOCC3)c3ccccc3n2)c1O,-15.3%
6,Cn1c(N2CCOCC2)nc2c1c(=O)n(Cc1ccc(Cl)cc1)c(=O)n2C,1.13%
7,S=c1[nH]nc(-c2ccccc2)n1Cc1ccccc1,-4.69%
8,C=C1c2cc(OC)ccc2NC(=O)N1CC,13.3%
9,C=CCNc1nnc(SC2CC(=O)N(c3ccc(OC)cc3)C2=O)s1 (stereo not given),-11.6%
10,Cc1ccc(S(=O)(=O)N2CCN(c3nc(C)c4c(c3C#N)CC(C)(C)OC4)CC2)cc1,1.26%
11,O=C(CCN1C(=O)c2ccccc2C1=O)OCN1C(=O)c2ccccc2C1=O,5.65%
12,N#Cc1c(NCCCO)nc(-c2ccccc2)c2c1CCCC2,-2.16%
13,Oc1c(C=Nc2cccnc2)sc2ccccc12,8.1%
14,CCCCCSc1nc(N2CCOCC2)c2c(c1C#N)CC(C)(C)OC2,-13.1%
15,CCC(=O)Nc1nc2ccccc2n1Cc1ccccc1C,28.7%
16,N#CCSc1nc2sc3c(c2c(=O)n1C1CCCCC1)CCCC3,-7.41%
17,COC(=O)CSC1=C(C#N)C(=O)NC2(CCCCC2)S1,1.61%
18,Cc1c(C(=O)O)sc(=S)n1-c1ccccc1,11%
19,C=CCOC(=O)C(C#N)c1nc2ccccc2nc1N1CCC(C(=O)OCC)CC1 (stereo not given),-17.2%
20,Cc1cc(C(C)(C)CC(C)(C)C)ccc1OCCOCC[N+](C)(C)Cc1ccccc1,18.1%
